A selection: hits, their analogues and other compounds. The true share with any hit is near 10%.
PNC assembly inh: blocks assembly of the perinucleolar compartment; actives 3.1% (n = 140,000); PC3M PTB-GFP, PNC prevalence imaging, 16 h; hits give low values; activity change (PNC), negative = inhibition, % at 10 µM;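 active = readout at or below -70, meaning at least 70% loss of cells showing the perinucleolar compartment, a nuclear body marking cancer cells; inconclusive = readout between -30 and a set limit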;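 also: plate controls were DMSO wells for no effect and camptothecin positive control wells for full effect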
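Read-out is percentage of cells bearing a perinucleolar compartment, from automated 20x imaging of fixed, Hoechst-stained PC3M PTB-GFP cells. Cells were seeded 4 h, then exposed 16 h to compound (23 nl of library stock) in duplicate plates.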
Lamin A splicing: LMNA splicing modulation; HeLa LMNA splicing GFP/RFP minigene ratio, 48 h; Potency, µM (highest dose often 46.1 µM), without a hit: at the highest dose ratio change, negative = inhibition, actives largely listed as inhibitors; actives 0.01% (n = 200,000); active = well fitted inhibition curve with a large enough effect in the signal ratio, with a control signal flat, not every such curve was filed as active; inconclusive = small, poorly fitted or top-dose-only effect, or effect the other way, or a change in a side signal; the % refers to the signal ratio; also: potency is read from the fitted curve at half-maximal effect
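S3 HeLa stable clones carrying a lamin A-EGFP splicing minigene plus DsRed2 were seeded at 600 cells/well in Opti-MEM with 2% FBS, pin-dosed and incubated 48 h at 37°C. Acumen cytometry (488 nm) gave the GFP/RFP total-intensity ratio.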
ALDH1A1 inh: blocks purified human ALDH1A1 activity. P00352. actives 7.3% (n = 220,000). Potency, µM (highest dose often 75.3 µM), for inactives: at the highest dose activity, negative = inhibition, actives largely listed as inhibitors. Purified ALDH1A1, NADH fluorescence, propionaldehyde substrate;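 also: potency is read from the fitted curve at half-maximal effect; plate controls were no enzyme wells and a reference inhibitor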
Target sequence (P00352 whole entry, looked up): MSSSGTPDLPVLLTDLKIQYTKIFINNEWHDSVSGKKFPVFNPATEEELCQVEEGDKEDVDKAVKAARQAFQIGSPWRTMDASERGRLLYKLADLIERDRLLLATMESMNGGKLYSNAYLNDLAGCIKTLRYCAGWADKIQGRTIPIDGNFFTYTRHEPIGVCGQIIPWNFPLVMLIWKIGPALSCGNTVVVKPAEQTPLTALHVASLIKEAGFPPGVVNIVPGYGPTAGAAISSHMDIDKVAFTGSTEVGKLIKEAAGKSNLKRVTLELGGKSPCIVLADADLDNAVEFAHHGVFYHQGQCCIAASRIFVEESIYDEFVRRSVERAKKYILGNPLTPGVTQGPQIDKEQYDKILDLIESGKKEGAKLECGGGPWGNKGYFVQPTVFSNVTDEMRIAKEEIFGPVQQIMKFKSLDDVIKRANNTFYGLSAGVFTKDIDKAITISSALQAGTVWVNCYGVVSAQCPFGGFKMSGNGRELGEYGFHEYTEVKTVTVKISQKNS
ALOX12 inhib: 12-hLO (ALOX12) enzyme inhibition; P18054; purified 12-hLO, xylenol orange hydroperoxide absorbance; Potency, µM (series often up to 57.1 µM), without a hit: at the highest dose activity change, negative = inhibition, actives largely listed as inhibitors; actives 0.12% (n = 150,000); AID 1452; active = well fitted inhibition curve with a large enough effect; inconclusive = small, poorly fitted or top-dose-only effect; also: potency is read from the fitted curve at half-maximal effect; nearly all actives have a fitted effect of over 55% in size
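Hydroperoxide formation by human 12-lipoxygenase from 40 uM arachidonic acid was followed colorimetrically via ferric-xylenol orange complex, using the 573/405 nm absorbance ratio. Enzyme concentration was 150 nM, with 30 min reaction at room temperature.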
HPGD block: inhibitors of human 15-hydroxyprostaglandin dehydrogenase (HPGD) | P15428 | purified HPGD, NADH fluorescence kinetic, PGE2 substrate | Potency, µM, inactives show at the highest dose activity change, negative = inhibition, hits mostly inhibitors | actives 4.3% (n = 150,000) | AID 894; also: potency is read from the fitted curve at half-maximal effect
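NADH formation kinetics: reaction with 30 uM PGE2 and 1 mM NAD+ (final), 20 nM enzyme, Tris-HCl pH 8 with Tween 20, after 15 min compound preincubation at room temperature. Fluorescence change, last versus first of five reads.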
Starred values were filed as active, the others as inactive; ? = inconclusive; . = no result given; [ ] = another dose, or the depositor's remark. Unless noted, calls follow the shape of the dose curve; as a rule, active = well fitted inhibition curve with a large enough effect (not every such curve was filed as active); inconclusive = small, poorly fitted or top-dose-only effect, or another doubt; inactive = no such curve, though single readings can be large or run the other way. Unless noted, % is scaled to controls: 0 for no effect and ±100 for the full control effect.

SMILES	PNC assembly inh	Lamin A splicing	ALDH1A1 inh	ALOX12 inhib	HPGD block
CN(C)c1ccc(C(C(=O)NC(C)(C)C)N(C(=O)c2csnn2)C2CC2)cc1 (stereo not drawn)	-95.8*	?	5.62µM*	5.5%	?
O=C(O)c1ccc(-n2nnnc2SCc2ccccc2F)cc1	-10.6	-8.9%	?	6.6%	15.8µM*
Cc1nn(-c2cccc(Cl)c2)c(Cl)c1/C=N/NC(=O)c1cccnc1	-86.5*	?	-1.1%	-2.3%	-1.9%
CCCCC[n+]1ccn(C2=C([O-])c3ccccc3C(=O)/C2=N\S(=O)(=O)c2ccccc2)c1	94.7	3.2%	5.01µM*	-1.2%	-11.2%
CCN(CC)C(=O)N1c2ccccc2C=Cc2ccccc21	-105.1*	-20.2%	10.7%	-0.2%	-0.2%
CC(=O)N1c2ccccc2CC1C(=O)N1CCN(c2ccccc2)CC1 (stereo not drawn)	.	-3.9%[46 µM]	.	.	.
COCCN(CCOC)S(=O)(=O)c1ccc(C(=O)Nc2nc(-c3ccccc3)c(C(=O)c3ccccc3)s2)cc1	-13.7	1.3%	?	1.3%	-20.6%
CN(C)S(=O)(=O)c1ccc(Cl)c(NC(=O)COC(=O)c2ccc3c(c2)NC(=O)CS3)c1	.	.	3.55µM*	.	.
CCOC(=O)c1[nH]c(COC(=O)C2CC(=O)N(Cc3ccccc3)C2)c(C(=O)OCC)c1C (stereo not drawn)	41.3	3.0%	39.8µM*	-16.3%	28.2µM*
O=C(Nc1ccccc1C(=O)N1CCCC1)c1ccccc1	-118.9*	-3.3%	5.5%	7.5%	-1.0%
O=C(CN1CCCC1)Nc1cc(F)ccc1F	.	.	-0.3%	.	.
CCN(CC)c1ccc(N=Cc2cc(Br)ccc2O)cc1	.	.	7.94µM*	.	.
C[C@@H]1Oc2ccc(C(=O)C[C@@H](C(=O)O)c3ccc4c(c3)OCO4)cc2O1	.	.	0.4%[13.5 µM]	-5.1%[11.4 µM]	-0.8%
CCOC(=O)C1CCCN(C(=O)c2cc(-c3ccc(C)cc3)on2)C1 (stereo not drawn)	4.8	2.0%	-8.4%	-5.1%	15.8µM*
Fc1cccc(Cl)c1Cn1nnc2c(NCc3ccccn3)ncnc21	177.8	?	?	2.3%	-17.6%
CCCCN(CCCC)S(=O)(=O)c1ccc2oc(C(=O)NCc3ccccc3)c(C)c2c1	.	0.0%[46 µM]	.	.	.
O=C(CCN1CCN(c2ccccc2)CC1)N/N=C/c1ccc(O)c(O)c1O	.	.	3.98µM*	.	.
COc1ccc(N2CCN(C(=O)c3cc(S(=O)(=O)N4CCC(C)CC4)cn3C)CC2)cc1	.	-3.2%[46 µM]	.	.	.
Cc1ccc(NC(=O)c2nc(S(C)(=O)=O)ncc2N(Cc2ccco2)Cc2ccco2)cc1	.	-3.1%[46 µM]	.	.	.
COC(=O)c1ccc(CC(=O)c2ccc(O)cc2O)o1	6.2	16.3%	?	-24.9%	31.6µM*
CCOc1ccccc1CNC(=O)c1cnc2sc(N(CC)CC)nn2c1=O	.	2.4%[46 µM]	.	.	.
BrC(/C=N/Nc1nc(N2CCOCC2)nc(N2CCOCC2)n1)=C/c1ccccc1	-95.6*	?	?	2.4%	15.8µM*
CCOC(=O)CSc1nsc(SCC(=O)OCC)c1C#N	-100.0*	-6.3%	6.7%	-7.6%	-24.1%
CC(C)Nc1nnc(SCc2cc(=O)n3ccsc3n2)s1	.	-11.5%[46 µM]	?	.	.
Cc1cccc(-n2c(O)c(C=NC3CCS(=O)(=O)C3)c3ccccc3c2=O)c1 (stereo not drawn)	-17.2	-8.5%	15.8µM*	2.5%	-28.4%
SMILES	PNC assembly inh	Lamin A splicing	ALDH1A1 inh	ALOX12 inhib	HPGD block
Cc1nnc(SCc2nnc(-c3ccccc3Br)o2)n1-c1ccccc1	-28.5	5.9%	4.2%	2.5%	-29.2%
COc1ccc(C)cc1NC(=O)C(=O)NCCc1csc(-c2ccc(C)cc2)n1	.	15.3%[46 µM]	.	.	.
N#Cc1ccc(CS(=O)(=O)c2nnnn2-c2ccccc2)cc1	.	.	0.794µM*	.	-4.7%
CCOCCn1cnc2sc(C(=O)Nc3ccccc3C(=O)OC)c(C)c2c1=O	.	-5.9%[46 µM]	.	.	.
CCCc1cc2c(=O)c(-c3cscn3)c(C(=O)OCC)oc2cc1O	.	-6.2%[46 µM]	?	.	.
C=CCNC(=S)NNc1nc2c(c(=O)[nH]1)C1(CCCCC1)Cc1ccccc1-2	-13.1	-17.3%	12.6µM*	?	?
CCc1ccc(/C=C/C(=O)c2cc(Br)ccc(=O)c2O)cc1	35.8	?	?	?	15.8µM*
CC(=O)OCC(=O)[C@]1(O)C(C)CC2C3CCC4=CC(=O)C=C[C@@]4(C)[C@]3(F)C(O)C[C@@]21C (stereo partly drawn)	.	.	4.5%	-1.1%	-11.0%
CC1CCN(c2nc3c(c(=O)[nH]c(=O)n3C)n2CC(C)CSc2nnnn2-c2ccccc2)CC1 (stereo not drawn)	6.9	1.7%	20µM*	0.8%	-5.3%
CCN(CC)C(=O)CC(c1ccccc1)c1ccco1 (stereo not drawn)	-1.1	5.7%	-11.1%	-6.1%	15.8µM*
CCCCC(NS(=O)(=O)c1ccc(OC)cc1)C(=O)O (stereo not drawn)	-100.0*	?	?	-4.9%	-7.9%
c1ccc(CC2CCN(C3=Nc4cccc5cccc3c45)CC2)cc1	-1.8	?	14.1µM*	-12.4%	-9.2%
COc1ccccc1-c1nccc(NCc2cccnc2)n1	.	-19.4%	?	.	.
COCc1cc(S(=O)c2ccc(Cl)cc2)nc(C)n1 (stereo not drawn)	.	.	17.8µM*	.	.
Cn1c(-c2sc3cc(C(F)(F)F)cnc3c2-c2ccccn2)n[nH]c1=S	.	.	35.5µM*	.	.
COc1ccc2c(c1)cc(C(=O)O)n2C	46.0	-4.9%	?	2.1%	?
O=C(NCc1cccs1)c1ccncc1	14.3	-3.8%	-0.9%	-1.8%	1.1%
COC(=O)c1ccc(C(=O)OC)c(NS(=O)(=O)c2ccc(NC(C)=O)cc2)c1	-9.1	10.1%	?	-5.7%	?
O=C(NCCc1csc2nc(-c3cccc(F)c3)nn12)c1ccc(Br)o1	.	-8.1%[46 µM]	.	.	.
Fc1ccc(-c2nc3n(c2-c2ccncc2)CCS3)cc1	.	.	-5.9%	-5.7%	?
O=C(COCCOCC(=O)N(c1ccccn1)C1CCCCC1)N(c1ccccn1)C1CCCCC1	-100.0*	-7.0%	6.8%	13.5%	-9.5%

Bioassay records (PubChem)
